Compound activity from PubChem BioAssay.
Rows were chosen to be rich in hits. Some 2.2% of all compounds tested hit in one or more screens of this group.
CHO-K1 Ca antag: nonselective inhibitor or artifact in parental CHO-K1 cells; 360,000 tested, 0.6% active; inhibition, % at 3 µM; ATP-induced calcium, Fluo-8 fluorescence; AID 602250;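 active = inhibition above a per-plate cutoff, the plate's mean sample inhibition plus 3 SD, cut at about 24% in these data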
NTR1 ag: NTR1 (human) agonism | P30989 | NTR1-U2OS beta-arrestin-GFP spot imaging, agonist mode | activation, % at 20 µM | 330,000 tested, 0.17% active | AID 493036;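 active = activation at or above 40% of the spot to cytoplasm intensity ratio, with at least 20 cells analyzed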
CHO-K1 Ca ag: M1 agonist counterscreen hit in parental CHO-K1 cells; Fluo-8 calcium fluorescence; scaled to maximal ATP response, vehicle zero; activation, % at 3 µM; 360,000 tested, 0.48% active; in the data active = activation above about 15%;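 also: untransfected CHO-K1 host cells lacking M1 receptor as counterscreen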
ANO1 activ: mouse TMEM16A channel activation, primary screen; Q8BHY3; HEK293 TMEM16A/YFP-H148Q/I152L, iodide quench fluorescence; stronger effect = lower value; B-score at 10 µM; 340,000 tested, 0.3% active; AID 623877;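 active = fluorescence-ratio B-score plate-corrected deviation score at least 3 library SD below zero, with starting fluorescence score within 5 deviations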;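 also: channel opened by trigger with iodide after compound preincubation; score built on the fluorescence ratio of max minus min over baseline; more negative score means more quench and so TMEM16A activation or potentiation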
Target sequence (Q8BHY3 whole entry, looked up): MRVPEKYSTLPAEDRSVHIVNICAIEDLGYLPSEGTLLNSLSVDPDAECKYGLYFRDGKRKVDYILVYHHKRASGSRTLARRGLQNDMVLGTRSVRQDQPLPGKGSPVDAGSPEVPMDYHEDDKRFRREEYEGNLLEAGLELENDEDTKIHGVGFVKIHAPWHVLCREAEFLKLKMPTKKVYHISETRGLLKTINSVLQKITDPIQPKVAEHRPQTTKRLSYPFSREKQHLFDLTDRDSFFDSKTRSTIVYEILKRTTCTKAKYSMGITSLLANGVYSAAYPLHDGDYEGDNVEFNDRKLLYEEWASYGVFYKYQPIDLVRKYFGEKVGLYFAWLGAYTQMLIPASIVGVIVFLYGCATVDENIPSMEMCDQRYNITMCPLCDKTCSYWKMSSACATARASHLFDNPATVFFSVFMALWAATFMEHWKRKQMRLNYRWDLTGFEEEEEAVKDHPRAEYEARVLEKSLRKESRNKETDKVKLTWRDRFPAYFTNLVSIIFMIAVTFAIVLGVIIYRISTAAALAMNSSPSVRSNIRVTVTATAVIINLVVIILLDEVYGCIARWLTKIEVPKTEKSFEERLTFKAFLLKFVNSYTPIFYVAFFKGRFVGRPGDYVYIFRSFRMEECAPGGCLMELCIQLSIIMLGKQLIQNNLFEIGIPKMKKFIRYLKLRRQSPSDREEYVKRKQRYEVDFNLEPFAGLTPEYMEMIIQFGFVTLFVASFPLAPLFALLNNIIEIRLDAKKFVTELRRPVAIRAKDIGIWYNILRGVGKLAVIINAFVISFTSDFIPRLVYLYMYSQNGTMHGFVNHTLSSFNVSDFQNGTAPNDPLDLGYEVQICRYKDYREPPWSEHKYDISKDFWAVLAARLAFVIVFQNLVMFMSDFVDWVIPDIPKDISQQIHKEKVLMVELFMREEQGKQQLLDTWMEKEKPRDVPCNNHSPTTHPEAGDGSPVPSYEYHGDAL
ANO1 block: mouse TMEM16A channel inhibition, primary screen | Q8BHY3 | HEK293 TMEM16A/YFP iodide influx fluorescence, ionomycin | normalized B-score (activity score, 25-100; higher = stronger inhibition) at 10 µM | 310,000 tested, 1.2% active | AID 588511;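 active = ratio plate-corrected score three or more library SD toward inhibition, starting fluorescence score within five deviations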;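 also: score derived from kinetic fluorescence span divided by baseline fluorescence per well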
M1 PAM parental: nonselective activator or artifact in parental CHO-K1 calcium assay | ATP EC20, Fluo-8 calcium fluorescence; 0% at ATP EC20, 100% at ATP max | activation, % at 3 µM | 360,000 tested, 0.02% active | AID 602247;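 active = activation above the run cutoff, the mean activation of all test compounds plus 3 SD, cut at about 40% in these data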;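 also: peak over basal fluorescence ratio in a 140 s read after ATP addition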
TMEM16A reconf: reconfirmed blocker of mouse TMEM16A calcium-activated chloride channel | shares compounds with ANO1 block | HEK293 TMEM16A/YFP-H148Q, iodide quench fluorescence; ionomycin added to raise cell calcium | inhibition, % at 10 µM | 2,300 tested, 39% active | AID 652189;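 active = mean duplicate percent inhibition, scaled so buffer wells are 0 and the reference blocker 100, over three buffer SD above buffer mean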
HEK293 Ca mobil: counter-screen for TMEM16A inhibitors: effect on calcium mobilization; AID 652231; 2,300 tested, 2% active; shares compounds with ANO1 block; TMEM16A/YFP HEK293, Fluo4 calcium mobilization; calcium response (% of ionomycin), % at 10 µM;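 active = duplicate-averaged calcium signal over 20% of the ionomycin maximum, relative to buffer baseline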;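 also: each well's signal is peak minus trough fluorescence divided by its pre-addition baseline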
Parental YFP cnt: counter-screen for TMEM16A inhibitors: effect in parental YFP-HEK293 cells; shares compounds with ANO1 block; iodide YFP quench, ionomycin; YFP ratio F(max-min)/F0 at 10 µM; 2,300 tested, under 10 active; AID 652233;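 active = yellow fluorescent protein signal ratio exceeding the buffer control mean by over 5 SD of those controls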;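 also: ratio is mean of duplicate wells from kinetic YFP trace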
ClC-1 rat inh: selectivity of TMEM16A inhibitors: inhibition of rat ClC-1 chloride channel | 2,300 tested, under 10 active | shares compounds with ANO1 block | ratio percent, % at 10 µM | CHO ClC-1-YFP, iodide influx fluorescence quench; iodide control reads 0, buffer control 100;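 active = duplicate-mean ratio percent above the mean of iodide-only control wells, which defines zero, plus 5 of their SD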;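 also: higher percent means stronger block of ClC-1 iodide influx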
Hits are given with their value; – = inactive; · = no result shown.

SMILES | CHO-K1 Ca antag | NTR1 ag | CHO-K1 Ca ag | ANO1 activ | ANO1 block | M1 PAM parental | TMEM16A reconf | HEK293 Ca mobil | Parental YFP cnt | ClC-1 rat inh
CCCCNc1cc(C)nc(NCc2ccccc2)n1 | 26 | – | – | – | 25 | – | 34% | 22% | – | –
O=C(CSc1ncc(-c2ccccc2)n1-c1ccccc1)NCc1ccco1 | – | – | – | – | 25 | – | – | – | – | –
CNC(=O)C(C)NS(=O)(=O)c1ccc(F)cc1 (stereo not given) | – | – | – | – | – | – | · | · | · | ·
COc1ccc(-c2cc(C(F)(F)F)nc(SCc3cccc(C(=O)O)c3)n2)cc1 | – | – | – | – | – | – | · | · | · | ·
Cc1ccc(S(=O)(=O)N/N=C/c2cc(Br)ccc2O)cc1 | – | – | – | – | 100 | – | 20% | – | – | –
C[C@@H](CO)NC(=O)c1[nH]cnc1C(=O)Nc1cccc(Cl)c1 | – | · | – | · | · | – | · | · | · | ·
CCCn1nnc(NC(=O)COc2ccc(C3CCCCC3)cc2)n1 | – | – | – | – | 100 | – | 44% | – | – | –
Cc1ccc(Nc2nc(-c3cccs3)cs2)nc1 | – | – | – | – | 100 | – | – | – | – | –
COc1cc(NC(=O)CSCC(=O)Nc2cccc(C(F)(F)F)c2)c(Cl)cc1Cl | – | – | – | – | 100 | – | – | – | – | –
CCOC(=O)c1ccccc1NC(=O)CSc1nnc(COc2ccccc2C)n1C | – | – | – | – | 25 | – | – | – | – | –
COc1ccc(F)cc1-c1cc(C(=O)N2CCc3ccccc3C2)[nH]n1 | – | · | – | · | · | – | · | · | · | ·
NC(=O)c1ccsc1NC(=O)COC(=O)c1ccccc1F | – | – | – | – | · | – | · | · | · | ·
CCCOc1ccc(Cn2cnc3ccccc32)cc1 | 25.1 | – | – | – | 25 | – | 17.0% | – | – | –
COc1ccccc1-c1nc(C#N)c(N2CCc3ccccc3C2)o1 | – | – | – | – | 100 | – | – | – | – | –
COc1ccc(NC(=O)CCOc2ccccc2C)cc1S(=O)(=O)N1CCCCC1 | – | – | – | – | 25 | – | – | – | – | –
CC(=O)c1cccc(-c2ccnc3c2CC(C(=O)Nc2ccc(Cl)c(C(F)(F)F)c2)O3)c1 (stereo not given) | – | · | – | · | · | – | · | · | · | ·
Cc1cc(C)nc(Nc2nc(C(N)CCc3ccccc3)cs2)n1 (stereo not given) | – | · | – | · | · | – | · | · | · | ·
O=C(CCc1nc2ccccc2c(=O)[nH]1)NCCN1C(=O)S/C(=C\c2ccc(Cl)cc2Cl)C1=O | – | – | – | – | 25 | – | – | – | – | –
CCOc1ccc(N(CC)S(=O)(=O)c2ccc3c(c2)n(C)c(=O)c(=O)n3C)cc1 | – | – | – | – | 100 | – | – | – | – | –
CN(C)c1ccc2c(O)cc(=O)n(C)c2c1 | – | – | – | – | 100 | – | – | – | – | –
O=[N+]([O-])c1ccc(SCc2c(F)cccc2Cl)nc1 | – | – | – | – | 25 | – | 16% | – | – | –
O=C1C2C(c3ccccc3)CC=CC2[C@H](c2ccc(C(F)(F)F)cc2)N1Cc1ccccc1 (stereo not given in full) | – | – | – | – | 25 | – | – | – | – | –
O=C(NCCc1ccccc1)c1ccc(-c2ccc(F)c(F)c2)c2ccoc12 | – | · | – | · | · | – | · | · | · | ·
CCN(CC)c1c(-c2ccccc2)c2cc(C)ccc2[nH]c1=O | – | – | – | – | 25 | – | – | – | – | –
CN(C)c1ccc2cc(S(=O)(=O)O)cc(O)c2c1 | – | · | – | – | · | – | · | · | · | ·
SMILES | CHO-K1 Ca antag | NTR1 ag | CHO-K1 Ca ag | ANO1 activ | ANO1 block | M1 PAM parental | TMEM16A reconf | HEK293 Ca mobil | Parental YFP cnt | ClC-1 rat inh
COc1ccc(-c2nc3cc(NC(=O)Cc4ccc(OC)c(OC)c4)ccc3o2)cc1 | – | – | – | – | 100 | – | – | – | – | –
Fc1cc(Cl)ccc1Nc1nc(NCc2ccccc2)nc2ccsc12 | – | · | – | · | · | – | · | · | · | ·
CC(C)(C)c1ccc(C(=O)Nc2ccc(CN3CCS(=O)(=O)CC3)cc2)cc1 | – | – | – | – | 25 | – | 20% | – | – | –
CCS(=O)(=O)N1CCC(C(=O)NCCCOC)CC1 | – | – | – | – | – | – | · | · | · | ·
O=C1c2ccccc2C(c2nnnn2-c2ccc3c(c2)OCCO3)N1Cc1cccc(F)c1 (stereo not given) | – | · | – | · | · | – | · | · | · | ·
CCCNC(=O)c1cc(C2CCCCN2C(=O)c2cc(C(C)(C)C)nn2C)on1 (stereo not given) | – | · | – | · | · | – | · | · | · | ·
CC(C)CCN1C(=O)c2ccc(C(=O)Nc3ccccc3C(=O)O)cc2C1=O | – | – | – | – | 25 | – | – | – | – | –
CCOC(=O)c1cc(NC(=O)Nc2ccc(OC)c(OC)c2)c(C)nc1C | – | – | – | – | 100 | – | – | – | – | –
O=S(=O)(c1ccccc1)N1CCN(c2ccnc3cc(Cl)ccc23)CC1 | – | – | – | – | 100 | – | – | – | – | –
CC[C@@]1(C(=O)OC)N[C@H](CN(C)C(=O)Nc2ccc(OC)cc2)[C@@H]2C(=O)N(C)C(=O)[C@@H]21 | – | – | – | · | · | – | · | · | · | ·
CCOCCCNc1nc2c(C)cccn2c(=O)c1/C=C1\SC(=S)N(CC(C)C)C1=O | – | – | – | – | – | – | – | – | – | –
COc1cc(C(O)c2nc(-c3ccccc3OC)cs2)ccc1F (stereo not given) | – | · | – | · | · | – | · | · | · | ·
CCOC(=O)c1ccc2c(c1)N(CC(=O)N1CCCCC1)C(=O)C(C)(C)O2 | – | – | – | – | 100 | – | – | – | – | –
Cc1ccc2nc3n(c(=O)c2c1)-c1ccc(Cl)cc1C(=O)NC3CC(C)C (stereo not given) | · | – | · | · | · | · | · | · | · | ·
O=C(NC(c1ccc(F)cc1)c1ccc2ccccc2n1)C1CCN(Cc2cccc(C(F)(F)F)c2)CC1 (stereo not given) | – | · | – | · | · | – | · | · | · | ·
COc1ccc(C2CC=C(C(C)=O)CN2S(=O)(=O)c2ccc(C)cc2)cc1 (stereo not given) | – | · | – | · | · | – | · | · | · | ·
O=C(Nc1ccc(OCC(F)(F)C(F)F)c(C(F)(F)F)c1)c1ccccc1 | – | – | – | – | – | – | · | · | · | ·
COc1cc(OC)c(OC)cc1/C=C/c1cc(C(=O)O)c2ccccc2n1 | – | – | – | – | – | – | · | · | · | ·
CC(C)C[C@H]1CN(CCCC[C@@H]2CNC(=O)C(=O)N2CCc2ccccc2)C(=O)C(=O)N1CCc1ccccc1 | – | · | – | · | · | – | · | · | · | ·
